A short description of experiment [1]: ATG_E_Box_CIS: Attagene CIS-FACTORIAL HepG2 Assay for human Enhancer Box (E-box) (AID 2282936). The conditions noted are these: HepG2 E-box cis-reporter transcription, actives raise or lower the signal. The essentials: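 DMSO served as negative control and baseline for bidirectional fitting. Human hepatoma HepG2 cells, transiently transfected with cis-reporter constructs, were dosed 24 h; reporter mRNA read by RT-PCR and capillary electrophoresis.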

Experiment [2] can be described thus: ATG_M_61_CIS: Attagene CIS-FACTORIAL HepG2 Assay for M61 Transcription Factor (Internal Marker) (AID 2282937). The conditions noted are these: HepG2 Attagene CIS-FACTORIAL M61 internal marker reporter; actives raise or lower the signal. The essentials:
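Endogenous transcription factor activity in HepG2 is read through transiently transfected cis-element reporter units. After 24 h dosing, RNA undergoes reverse transcription, PCR and primer extension with 6-FAM before capillary electrophoresis; DMSO-referenced bidirectional fit.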

Experiment [3] is described as follows: ATG_EGR_CIS: Attagene CIS-FACTORIAL HepG2 Assay for human Early Growth Response 1 (EGR1) (AID 2282938). The conditions noted are these: HepG2 Attagene CIS-FACTORIAL EGR reporter mRNA; actives raise or lower the signal. An outline of the steps: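 Activity is taken as induction or loss of reporter mRNA versus DMSO, fitted bidirectionally. Transcripts from cis-regulated reporter units in transiently transfected HepG2 were measured after 24 h by RT-PCR with capillary electrophoresis.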

Experiment [4] in a line: ATG_M_19_CIS: Attagene CIS-FACTORIAL HepG2 Assay for M19 Transcription Factor (Internal Marker) (AID 2282939). The conditions noted are these: HepG2 Attagene CIS-FACTORIAL M19 internal marker reporter; actives raise or lower the signal. The essentials:
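HepG2 cells transiently transfected with cis-regulated multiplexed reporter units, dosed 24 h. Reporter mRNA quantified by RT-PCR and capillary electrophoresis; internal background marker fitted bidirectionally versus DMSO.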

Experiment [5] in a line: ATG_ERE_CIS: Attagene CIS-FACTORIAL HepG2 Assay for Estrogen Response Element (ERE) (AID 2282940). The conditions noted are these: HepG2 ERE cis-reporter, Attagene RNA transcript; actives raise or lower the signal. The essentials:
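HepG2 cells transiently transfected with multiplexed cis-element reporter units, measuring endogenous transcription factor activity; ERE reporter mRNA quantified after 24 h exposure by RT-PCR, fluorescent labelling, HpaI digestion and capillary electrophoresis. Bidirectional change versus DMSO.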

Experiment [6] is described as follows: ATG_Ets_CIS: Attagene CIS-FACTORIAL HepG2 Assay for human Erythroblast Transformation Specific (ETS) (AID 2282941). The conditions noted are these: HepG2 ETS cis-reporter transcription, actives raise or lower the signal. The essentials: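 After transient cis-reporter transfection, HepG2 cells receive test chemical for 24 h. Reporter mRNA levels, measured by RT-PCR and capillary electrophoresis fluorescence, are analysed bidirectionally relative to the DMSO baseline.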

Experiment [7] deals with Hepatocyte nuclear factor 3-beta (Homo sapiens) (UniProt Q9Y261). Description: ATG_FoxA2_CIS: Attagene CIS-FACTORIAL HepG2 Assay for human Forkhead box A2 (FOXA2) (AID 2282942). The conditions noted are these: HepG2 cis-reporter transcription factor activity, 24 h; actives raise or lower the signal. The essentials:
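Reporter transcript induction is measured by fluorescence after capillary electrophoresis of RT-PCR products from HepG2 cells exposed 24 h. Cis-regulated reporter units report endogenous factor activity; curves fitted both directions against DMSO.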

Experiment [8] is described as follows: ATG_FoxO_CIS: Attagene CIS-FACTORIAL HepG2 Assay for human Forkhead box O (FoxO) (AID 2282943). The conditions noted are these: HepG2 Attagene cis-reporter, FoxO element, mRNA; actives raise or lower the signal. An outline of the steps:
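HepG2, transient MRTU transfection (cis element, endogenous TFs). Dose 24 h. TriZol RNA → oligo(dT) RT → PCR → 6-FAM primer extension → HpaI cut → CE. Gain/loss vs DMSO.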

The nature of experiment [9]: ATG_GATA_CIS: Attagene CIS-FACTORIAL HepG2 Assay for human GATA Binding Protein (AID 2282944). The conditions noted are these: HepG2 GATA cis-element reporter, Attagene multiplex mRNA; actives raise or lower the signal. An outline of the steps: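 HepG2 cells transiently transfected with multiplexed cis-element reporter units measure endogenous GATA activity; after 24 h compound exposure, reporter mRNA quantified by RT-PCR and capillary electrophoresis. Changes fitted in both directions vs DMSO.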

Experiment [10] in a line: ATG_GLI_CIS: Attagene CIS-FACTORIAL HepG2 Assay for human Zinc Finger Protein GLI1 (AID 2282945). The conditions noted are these: HepG2, Attagene cis-factorial reporter mRNA, GLI element; actives raise or lower the signal. The essentials: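 Bidirectional curve fits relative to DMSO, using reporter mRNA levels from RT-PCR plus capillary electrophoresis. Cells were HepG2 transiently carrying cis-regulated reporter constructs, harvested 24 h after dosing.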

Experiment [11] is described as follows: ATG_GRE_CIS: Attagene CIS-FACTORIAL HepG2 Assay for human Glucocorticoid Response Elements (GRE) (AID 2282947). The conditions noted are these: HepG2 GRE cis-reporter, Attagene multiplex mRNA; actives raise or lower the signal. The essentials: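 Assay uses human hepatoma HepG2 cells transfected with cis-promoter reporter units, exposed 24 h. mRNA from reporters detected by RT-PCR plus capillary electrophoresis; DMSO serves as negative control and baseline.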

Experiment [12] can be described thus: ATG_ISRE_CIS: Attagene CIS-FACTORIAL HepG2 Assay for human Interferon Regulatory Factor 1 (IRF1) binding to an Interferon-Stimulated Response Element (ISRE) (AID 2282948). The conditions noted are these: HepG2 ISRE cis-reporter (Attagene), mRNA transcription readout; actives raise or lower the signal. The essentials: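 Quantitation relies on labelled RT-PCR fragments separated by capillary electrophoresis. Human HepG2 cells bearing cis-promoter reporter constructs were treated 24 h; DMSO served as baseline for bidirectional fitting.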

Experiment [13] can be described thus: ATG_M_32_CIS: Attagene CIS-FACTORIAL HepG2 Assay for M32 Transcription Factor (Internal Marker) (AID 2282949).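 Also: background control marker of the multiplexed CIS panel rather than a real target.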 The conditions noted are these: HepG2 Attagene cis-factorial M32 reporter, mRNA; actives raise or lower the signal. The essentials:
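Internal background marker read-out: RT-PCR/capillary electrophoresis fluorescence of reporter transcripts from transiently transfected HepG2 cells after 24 h chemical exposure. Activity fitted bidirectionally relative to DMSO negative control.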

For experiment [14], the target named is Hypoxia-inducible factor 1-alpha (Homo sapiens) (UniProt Q16665). The experiment is described as follows: ATG_HIF1a_CIS: Attagene CIS-FACTORIAL HepG2 Assay for human Hypoxia Inducible Factor 1 (HIF1A) (AID 2282951). The conditions noted are these: HepG2 Attagene cis-factorial HIF1a reporter transcription; actives raise or lower the signal. The essentials:
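Fluorescence intensity of capillary-separated, 6-FAM-labelled reporter amplicons gives mRNA induction in HepG2 cells carrying transfected cis-promoter reporter units; cells exposed 24 h, responses fitted up or down from DMSO.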

In experiment [15] the target is Hepatocyte nuclear factor 6 (Homo sapiens) (UniProt Q9UBC0). The experiment is described as follows: ATG_HNF6_CIS: Attagene CIS-FACTORIAL HepG2 Assay for human Hepatocyte Nuclear Factor 6 (HNF6) (AID 2282952). The conditions noted are these: HepG2 Attagene cis-factorial HNF6 reporter transcription; actives raise or lower the signal. An outline of the steps:
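Multiplexed mRNA reporter assay in transfected HepG2; 24 h dosing; RT-PCR plus capillary electrophoresis fluorescence; DMSO-referenced bidirectional curve fitting.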

The target in experiment [16] is Heat shock factor protein 1 (Homo sapiens) (UniProt Q00613). Description: ATG_HSE_CIS: Attagene CIS-FACTORIAL HepG2 Assay for human Heat Shock Transcription Factor 1 (HSE) (AID 2282953). The conditions noted are these: HepG2 HSE cis-reporter, Attagene RNA transcription; actives raise or lower the signal. An outline of the steps: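 HepG2 cells transfected with cis-promoter reporter units sensing endogenous transcription factor activity; reporter mRNA quantified 24 h post-dose by RT-PCR and capillary electrophoresis of 6-FAM-labelled products. Bidirectional fitting against DMSO.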

Experiment [17] can be described thus: ATG_MRE_CIS: Attagene CIS-FACTORIAL HepG2 Assay for human Metal Responsive Element (MRE) (AID 2282954). The conditions noted are these: HepG2 MRE cis-reporter transcription, Attagene multiplex; actives raise or lower the signal. The essentials:
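After a 24 h chemical exposure, transiently transfected HepG2 cells yield RNA whose reporter sequences are amplified, FAM-labelled and sized by capillary electrophoresis. Curves are fitted bidirectionally relative to DMSO.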

The nature of experiment [18]: ATG_PBREM_CIS: Attagene CIS-FACTORIAL HepG2 Assay for human Phenobarbital-responsive Enhancer Module (PBREM) (AID 2282955). The conditions noted are these: HepG2 PBREM cis-reporter, Attagene multiplexed transcription; actives raise or lower the signal. The essentials: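 Cells were transfected with cis-element reporter units and treated for 24 h, after which RNA was extracted and reporter transcripts measured by RT-PCR and capillary electrophoresis.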

Experiment [19] has as its target Bile acid receptor (Homo sapiens) (UniProt Q96RI1). The experiment is described as follows: ATG_IR1_CIS: Attagene CIS-FACTORIAL HepG2 Assay for human Nuclear Receptor Subfamily 1 Group H Member 4 (NR1H4), IR1 submotif (AID 2282946). The conditions noted are these: IR1 reporter transcription, actives raise or lower the signal. An outline of the steps:
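Cells (human HepG2) carry transiently transfected cis-promoter reporter transcription units. Compounds are incubated 24 h, total RNA is reverse-transcribed and amplified, and labelled fragments are resolved by capillary electrophoresis. Curves use DMSO as baseline.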

The values below come from PubChem BioAssay (EPA / NIEHS).

Several values for one entry are separate records, joined by “and”; a condition that tells them apart may be missing. Equal entries are not always repeated. More than one record can exist for a structure, and the calls need not agree. Activity calls are given as the source filed them. The calls were made as follows: active = hit-call score of the fitted dose curve at least 0.9, where 1 is the maximum; inactive = score below 0.9.

Chain of Hepatocyte nuclear factor 3-beta (Homo sapiens) (Q9Y261 whole entry, looked up): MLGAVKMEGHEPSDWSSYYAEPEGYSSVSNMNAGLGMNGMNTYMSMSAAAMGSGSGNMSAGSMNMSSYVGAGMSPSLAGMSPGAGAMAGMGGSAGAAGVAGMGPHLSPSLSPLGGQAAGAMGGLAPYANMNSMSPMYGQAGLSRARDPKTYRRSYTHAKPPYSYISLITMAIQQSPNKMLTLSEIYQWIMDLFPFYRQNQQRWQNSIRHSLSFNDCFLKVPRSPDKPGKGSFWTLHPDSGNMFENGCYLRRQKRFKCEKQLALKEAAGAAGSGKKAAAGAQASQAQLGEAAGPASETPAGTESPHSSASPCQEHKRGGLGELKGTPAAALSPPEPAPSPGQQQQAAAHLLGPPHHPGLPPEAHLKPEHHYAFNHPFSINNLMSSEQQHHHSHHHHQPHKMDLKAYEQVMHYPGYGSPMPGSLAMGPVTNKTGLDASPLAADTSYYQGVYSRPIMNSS
Chain of Hypoxia-inducible factor 1-alpha (Homo sapiens) (Q16665 whole entry, looked up): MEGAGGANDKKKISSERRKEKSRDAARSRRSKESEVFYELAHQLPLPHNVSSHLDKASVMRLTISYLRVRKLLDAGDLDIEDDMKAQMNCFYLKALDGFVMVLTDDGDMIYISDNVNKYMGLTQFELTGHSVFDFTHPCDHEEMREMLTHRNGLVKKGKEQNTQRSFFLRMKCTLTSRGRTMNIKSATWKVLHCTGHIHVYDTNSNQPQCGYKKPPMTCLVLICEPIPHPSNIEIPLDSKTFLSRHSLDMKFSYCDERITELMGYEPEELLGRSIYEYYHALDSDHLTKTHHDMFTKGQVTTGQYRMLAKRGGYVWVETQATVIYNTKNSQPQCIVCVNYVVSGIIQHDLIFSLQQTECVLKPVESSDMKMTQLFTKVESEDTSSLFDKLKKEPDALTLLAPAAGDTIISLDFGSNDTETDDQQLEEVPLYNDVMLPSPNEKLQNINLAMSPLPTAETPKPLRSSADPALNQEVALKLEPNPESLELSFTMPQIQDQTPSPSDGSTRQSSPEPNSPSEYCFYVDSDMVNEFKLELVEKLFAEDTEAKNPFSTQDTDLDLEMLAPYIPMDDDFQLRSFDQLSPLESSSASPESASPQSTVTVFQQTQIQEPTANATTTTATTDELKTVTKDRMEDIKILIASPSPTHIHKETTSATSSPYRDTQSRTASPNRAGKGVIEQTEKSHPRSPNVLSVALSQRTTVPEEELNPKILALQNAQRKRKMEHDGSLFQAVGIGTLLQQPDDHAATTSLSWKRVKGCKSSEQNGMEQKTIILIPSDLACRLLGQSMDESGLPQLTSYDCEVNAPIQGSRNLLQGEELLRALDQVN
Chain of Heat shock factor protein 1 (Homo sapiens) (Q00613 whole entry, looked up): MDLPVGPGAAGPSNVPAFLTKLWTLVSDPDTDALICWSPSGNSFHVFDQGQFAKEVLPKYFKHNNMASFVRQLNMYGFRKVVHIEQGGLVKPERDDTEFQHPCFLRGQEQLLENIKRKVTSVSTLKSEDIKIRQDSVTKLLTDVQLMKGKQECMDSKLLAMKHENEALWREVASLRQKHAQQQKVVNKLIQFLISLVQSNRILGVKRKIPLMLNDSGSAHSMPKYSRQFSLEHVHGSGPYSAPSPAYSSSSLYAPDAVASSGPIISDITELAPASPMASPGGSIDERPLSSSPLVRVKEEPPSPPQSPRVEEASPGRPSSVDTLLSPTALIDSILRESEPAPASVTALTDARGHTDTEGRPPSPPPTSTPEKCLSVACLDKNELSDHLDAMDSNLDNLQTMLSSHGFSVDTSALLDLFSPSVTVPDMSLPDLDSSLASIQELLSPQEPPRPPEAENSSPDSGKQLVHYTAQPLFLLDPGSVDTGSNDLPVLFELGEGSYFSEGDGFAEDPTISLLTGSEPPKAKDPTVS
Chain of Bile acid receptor (Homo sapiens) (Q96RI1 whole entry, looked up, the tested form may be a part): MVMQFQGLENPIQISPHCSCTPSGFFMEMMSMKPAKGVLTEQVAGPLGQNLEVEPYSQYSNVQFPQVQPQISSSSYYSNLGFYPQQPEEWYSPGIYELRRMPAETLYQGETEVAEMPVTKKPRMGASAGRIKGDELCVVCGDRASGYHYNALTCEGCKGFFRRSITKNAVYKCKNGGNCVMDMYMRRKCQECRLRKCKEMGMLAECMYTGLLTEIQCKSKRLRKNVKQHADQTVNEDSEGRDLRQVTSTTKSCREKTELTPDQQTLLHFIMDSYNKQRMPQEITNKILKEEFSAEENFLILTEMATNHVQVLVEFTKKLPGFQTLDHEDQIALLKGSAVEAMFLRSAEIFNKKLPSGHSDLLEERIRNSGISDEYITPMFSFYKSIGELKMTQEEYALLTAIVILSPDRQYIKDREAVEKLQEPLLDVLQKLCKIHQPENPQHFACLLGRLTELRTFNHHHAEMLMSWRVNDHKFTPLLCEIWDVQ
Chain of Hepatocyte nuclear factor 6 (Homo sapiens) (Q9UBC0 whole entry, looked up): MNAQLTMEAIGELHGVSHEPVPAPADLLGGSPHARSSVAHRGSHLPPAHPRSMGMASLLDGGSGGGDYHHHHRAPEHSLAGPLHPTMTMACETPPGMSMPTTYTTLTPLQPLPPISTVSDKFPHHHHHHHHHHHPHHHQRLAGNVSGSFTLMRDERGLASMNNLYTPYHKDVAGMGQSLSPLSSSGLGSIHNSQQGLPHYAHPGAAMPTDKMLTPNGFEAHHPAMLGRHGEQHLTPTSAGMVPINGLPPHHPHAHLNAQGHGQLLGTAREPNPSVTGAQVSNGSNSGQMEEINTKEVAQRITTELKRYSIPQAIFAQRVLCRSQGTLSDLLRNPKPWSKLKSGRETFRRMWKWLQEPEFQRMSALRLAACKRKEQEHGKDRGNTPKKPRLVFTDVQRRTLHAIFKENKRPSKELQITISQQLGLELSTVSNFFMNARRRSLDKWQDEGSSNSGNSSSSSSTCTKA

The AC50 is the concentration at which the activity in the assay is half-maximal. Regarding `O=C(O)C(F)(F)C(F)(F)C(F)(F)C(F)(F)C(F)(F)C(F)(F)C(F)(F)C(F)(F)C(F)(F)F`, the half-maximal activity concentration (AC50) in experiment [1] was 88.6 µM (active); in [3], 42.9 µM (active) and 22.2 µM (active); in [12], 48.2 µM (active) and 33.8 µM (active) and 90.4 µM (active); in experiment [13], 78.3 µM (active); in experiment [14], 26.6 µM (active); in experiment [15] it was 58.9 µM (active). For the same compound, the AC50 in [16] was 50.3 µM (active) and 50 µM (active); in experiment [17], 49.2 µM (active) and 42.6 µM (active) and 22.6 µM (active). The outcome in experiment [1], in experiment [2], in experiment [3], in experiment [4], in experiment [5] and in [6] was inactive. Moreover, the call in experiment [7], in experiment [8], in experiment [9], in experiment [10], in experiment [11] and in experiment [13] was inactive. In addition, the compound was classed as inactive in experiment [14], in [15], in [16] and in experiment [18].
For the compound `Cc1cc(-c2ccc(N)c(C)c2)ccc1N`, the outcome in experiment [1], in [2], in [3], in [4], in experiment [6] and in experiment [7] was inactive. Further, the compound was called inactive in experiment [8], in experiment [9], in experiment [10], in experiment [12], in experiment [13] and in experiment [14]. Besides, the outcome in experiment [15], in experiment [16], in experiment [17] and in [18] was inactive. In addition, the AC50 in experiment [5] is 14.6 µM (active) and 12.8 µM (active).
On to `Cc1cc(O)ccc1Cl`, for which the outcome in experiment [1], in [2], in [3], in experiment [4], in experiment [6] and in [7] was inactive. Moreover, the compound was classed as inactive in experiment [8], in experiment [9], in experiment [10], in experiment [19], in experiment [11] and in experiment [12]. The result in experiment [13], in experiment [14], in [15], in [16] and in experiment [17] was inactive. In addition, in experiment [5], the AC50 was 48.5 µM (active).
Consider `O=C(O)C(F)(F)C(F)(F)C(F)(F)C(F)(F)C(F)(F)C(F)(F)C(F)(F)C(F)(F)F`, for which the result in experiment [1], in [2], in [3], in [6], in [7] and in experiment [8] was inactive. Further, the compound was called inactive in experiment [9], in experiment [10], in experiment [19], in experiment [11], in [12] and in [13]. For the same compound, the result in [14], in experiment [15] and in experiment [17] was inactive. Besides, the half-maximal activity concentration (AC50) in [3] is 150 µM (active) and 50 µM (active); in experiment [5], 39.4 µM (active) and 38.2 µM (active) and 15.2 µM (active); in [12] it was 150 µM (active) and 46.3 µM (active); in [14], 50 µM (active); in experiment [17] it was 210 µM (active) and 50 µM (active).
On to `CCCCCCCCOC(=O)c1ccccc1C(=O)OCCCCCCCC`, for which the outcome in experiment [1], in experiment [2], in [3], in [4], in [5] and in experiment [6] was inactive. Moreover, the outcome in experiment [7], in experiment [8], in [9], in experiment [10], in experiment [19] and in experiment [12] was inactive. For the same compound, the call in experiment [13], in experiment [15], in experiment [16], in [17] and in [18] was inactive. Moreover, in experiment [14], the concentration at half-maximal activity (AC50) was 40.1 µM (active).
